Reference: PubChem BioAssay (NCATS)
Records with an inconclusive call do not appear. Entries that show only a call come without a potency. Unmarked numbers belong to inactive results. Calls of active or inactive are those of the source. Unless noted, calls follow the shape of the dose curve; as a rule, active = well fitted curve in the direction sought with a large enough effect; inconclusive = small, poorly fitted or top-dose-only effect, or another doubt; inactive = no such curve, though single readings can be large; an effect the other way counts as inactive or inconclusive.

Tests used:
[1] = target: Protein phosphatase 1D (Homo sapiens) (UniProt O15297); assay: RapidFire Mass Spectrometry qHTS Assay for Modulators of WT P53-Induced Phosphatase 1 (WIP1) (AID 1347424);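 also: amount of dephosphorylated VEPPL-S-QETFS peptide product formed by WIP1; series mostly up to about 63 µM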
Chain of Protein phosphatase 1D (Homo sapiens) (O15297 whole entry, looked up): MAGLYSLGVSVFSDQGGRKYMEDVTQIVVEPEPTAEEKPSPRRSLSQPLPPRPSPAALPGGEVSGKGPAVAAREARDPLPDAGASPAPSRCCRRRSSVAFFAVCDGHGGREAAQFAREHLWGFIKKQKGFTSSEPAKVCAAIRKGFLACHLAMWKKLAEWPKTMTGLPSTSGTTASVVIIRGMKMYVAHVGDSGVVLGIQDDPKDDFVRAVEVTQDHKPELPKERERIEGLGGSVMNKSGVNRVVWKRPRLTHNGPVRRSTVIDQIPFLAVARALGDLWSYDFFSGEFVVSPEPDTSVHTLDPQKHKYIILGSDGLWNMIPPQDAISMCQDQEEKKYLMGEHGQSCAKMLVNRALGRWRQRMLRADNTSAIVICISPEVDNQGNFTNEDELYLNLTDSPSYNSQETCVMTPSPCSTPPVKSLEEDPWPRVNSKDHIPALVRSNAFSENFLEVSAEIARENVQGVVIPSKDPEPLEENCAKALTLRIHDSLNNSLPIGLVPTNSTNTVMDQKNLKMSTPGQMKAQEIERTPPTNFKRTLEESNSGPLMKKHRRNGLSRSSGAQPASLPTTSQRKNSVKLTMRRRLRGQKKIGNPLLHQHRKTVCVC
How it was run: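 10 nM WIP1 + cpd, 1 h RT; + 2 uM VEPPL-pS-QETFS, 5 min RT; stop 0.5% formic acid; labelled product standard 1 uM; RapidFire MS. Buffer 50 mM Tris pH 7.5, 30 mM MgCl2, 1 mM TCEP.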

[2] = target: Protein phosphatase 1D (Homo sapiens) (UniProt O15297); assay: Rhodamine-PBP qHTS Assay for Modulators of WT P53-Induced Phosphatase 1 (WIP1) (AID 1347425)
How it was run: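 WIP1 (5 nM final) was preincubated with compound for 1 hour at room temperature. It then dephosphorylated 10 uM VEPPL-pS-QETFS peptide in Tris-HCl pH 7.5 with 30 mM MgCl2. Released Pi was detected by 10 uM Rh-PBP fluorescence (ex 525/em 598 nm) read at 1-min intervals for 11 min, as delta f1 - f0.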

[3] = Primary qHTS for inhibitors of La Crosse Virus (LACV) - induced cell death in SH-SY5Y cells (AID 1508616);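 also: top concentration of the series differs between compounds; higher means more rescue of cells from virus-induced death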
How it was run: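 SH-SY5Y cells (6000/well) plated 24 h, then given compounds by pin transfer and LACV at 0.01 MOI for 6 days at 37C. Viability measured by ATPLite luminescence, normalized to infected DMSO and uninfected DMSO.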

[4] = target: Calcium and integrin-binding protein 1 (Homo sapiens) (UniProt Q99828); assay: Primary qHTS for Identification of Calcium Integrin Binding Protein 1 (CIB1) Competitor (AID 1508620);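 also: GST tagged CIB1 binding a fluorescein labelled alphaIIb integrin peptide tracer; top concentration of the series differs between compounds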
Chain of Calcium and integrin-binding protein 1 (Homo sapiens) (Q99828 whole entry, looked up): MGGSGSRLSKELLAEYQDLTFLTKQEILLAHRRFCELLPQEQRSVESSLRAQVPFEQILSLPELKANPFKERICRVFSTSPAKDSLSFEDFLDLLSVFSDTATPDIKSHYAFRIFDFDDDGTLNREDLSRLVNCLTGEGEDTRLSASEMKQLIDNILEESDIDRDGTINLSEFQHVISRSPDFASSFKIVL
How it was run: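 CIB1-GST (1 uM final) and compound incubated 15 min at room temperature before adding FITC-alphaIIb peptide tracer (100 nM final). Competition for binding read by fluorescence polarization (ex 480, em 540) after another 15 min at room temperature.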

[5] = Primary qHTS for small molecule stabilizers of the endoplasmic reticulum resident proteome: Secreted ER Calcium Modulated Protein (SERCaMP) assay (AID 1508630)
How it was run: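 GLuc-SERCaMP-expressing SH-SY5Y cells, pretreated 16 h with compound, are challenged with thapsigargin to empty ER calcium stores; after 4 h, coelenterazine is added directly to the medium and luminescence is imaged.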

[6] = A High-Content qHTS Against Drug Library for the Identification of Small Molecules that Inhibit DYT1 Early Onset Primary Dystonia-Associated Cell Pathology (AID 1645839; calls by dose curve; also: series mostly up to about 46 µM)
How it was run: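 In this high-content image screen, delE TorsinA mislocalization in inducible Flp-In 293 cells is scored as %pathology, with cell count serving as the counterscreen. Compound exposure lasts 48 h under tetracycline induction in reduced-serum medium.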

[7] = target: Cytochrome P450 2D6 (Homo sapiens) (UniProt P10635); assay: Cytochrome P450 family 2 subfamily D member 6 (CYP2D6) small molecule antagonists: luciferase biochemical (cell-free) qHTS assay (AID 1645840; active = well fitted curve in the direction sought with a large enough effect in the repeat runs; an effect the other way counts as inactive or inconclusive; also: nearly all actives have a fitted effect of over 55% in size; also: potency is read from the fitted curve at half-maximal effect)
Chain of Cytochrome P450 2D6 (Homo sapiens) (P10635 whole entry, looked up): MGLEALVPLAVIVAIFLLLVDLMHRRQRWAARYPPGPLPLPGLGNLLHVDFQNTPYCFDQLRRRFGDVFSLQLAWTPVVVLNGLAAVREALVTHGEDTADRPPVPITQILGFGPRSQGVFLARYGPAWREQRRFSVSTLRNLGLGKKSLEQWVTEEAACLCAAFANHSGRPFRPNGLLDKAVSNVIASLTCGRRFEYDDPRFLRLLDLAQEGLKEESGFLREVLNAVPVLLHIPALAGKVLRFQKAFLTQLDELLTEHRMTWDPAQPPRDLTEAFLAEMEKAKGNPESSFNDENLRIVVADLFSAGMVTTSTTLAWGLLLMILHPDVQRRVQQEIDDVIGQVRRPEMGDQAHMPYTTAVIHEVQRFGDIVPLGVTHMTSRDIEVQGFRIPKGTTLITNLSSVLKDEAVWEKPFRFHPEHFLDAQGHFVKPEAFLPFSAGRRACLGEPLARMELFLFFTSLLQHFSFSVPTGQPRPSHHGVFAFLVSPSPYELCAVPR
How it was run: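 P450-Glo luminescent screen: recombinant CYP2D6 enzyme–proluciferin substrate mix preincubated with compound 10 min at room temperature, then NADPH regeneration added for 1 h at room temperature. Detection reagent added for 20 min; luciferin light read as relative luminescence units.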

[8] = target: Cytochrome P450 2C9 (Homo sapiens) (UniProt P11712); assay: Cytochrome P450 family 2 subfamily C member 9 (CYP2C9) small molecule antagonists: luciferase biochemical (cell-free) qHTS assay (AID 1645842; active = well fitted curve in the direction sought with a large enough effect in the repeat runs; an effect the other way counts as inactive or inconclusive; also: nearly all actives have a fitted effect of over 55% in size; also: potency is read from the fitted curve at half-maximal effect)
Chain of Cytochrome P450 2C9 (Homo sapiens) (P11712 whole entry, looked up): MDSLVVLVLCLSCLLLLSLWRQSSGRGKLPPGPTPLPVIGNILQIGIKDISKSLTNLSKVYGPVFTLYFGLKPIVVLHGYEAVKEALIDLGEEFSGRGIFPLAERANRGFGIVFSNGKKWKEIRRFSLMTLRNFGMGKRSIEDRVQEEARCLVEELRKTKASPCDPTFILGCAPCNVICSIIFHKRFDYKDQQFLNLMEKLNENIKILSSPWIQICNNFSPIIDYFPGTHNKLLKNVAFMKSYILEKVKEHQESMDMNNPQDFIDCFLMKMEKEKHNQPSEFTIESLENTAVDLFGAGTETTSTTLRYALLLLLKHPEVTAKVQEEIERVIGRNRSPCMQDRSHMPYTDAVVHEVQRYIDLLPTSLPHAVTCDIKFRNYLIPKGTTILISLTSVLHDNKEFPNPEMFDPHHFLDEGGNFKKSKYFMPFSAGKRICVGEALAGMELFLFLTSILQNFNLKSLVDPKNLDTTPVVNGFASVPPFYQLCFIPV
How it was run: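 Luminescence, after 20 min with luciferin detection reagent, reflected CYP2C9 turnover during a 1 h NADPH-driven reaction at 37C. Enzyme-substrate mix contained 0.4% bovine serum albumin and was preincubated with compound 10 min at room temperature.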

[9] = Primary qHTS for inhibitors of nuclear receptor binding SET domain protein 2 (NSD2) in an isogenic RCH-ACV NSD2 p.E1099K mutant (9B) (AID 1645876); also: nearly all actives have a fitted effect of over 70% in size; also: potency is read from the fitted curve at half-maximal effect
[10] = Primary qHTS for inhibitors of nuclear receptor binding SET domain protein 2 (NSD2) in an RCH-ACV wild type WT cells (2C) (AID 1645877); also: nearly all actives have a fitted effect of over 70% in size; also: potency is read from the fitted curve at half-maximal effect
[11] = Cell Viability qHTS for small molecule stabilizers of the endoplasmic reticulum resident proteome (AID 1508629); conditions: cell viability counter-screen, 100 nM thapsigargin for final 4 h;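 also: human SH-SY5Y neuroblastoma cells carrying the GLuc-SERCaMP reporter; compound exposure about 46 h in total before the viability read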
[12] = Confirmatory qHTS for small molecule stabilizers of the endoplasmic reticulum resident proteome: Secreted ER Calcium Modulated Protein (SERCaMP) assay (AID 1508628); also: series mostly up to about 76 µM; nearly all actives have a fitted effect of over 40% in size
How it was run: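 SH-SY5Y cells stably expressing GLuc-SERCaMP, treated 16 h with compound (primary 1.53, 7.67, 38.3 uM; confirmation 11 concentrations, up to 76.6 uM), then 100 nM thapsigargin for 4 h. Secreted Gaussia luciferase in medium read by coelenterazine luminescence.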

Compound | Potency [1] | outcome [2] | Potency [3] | Potency [4] | Potency [5] | Potency [6] | Potency [7] | Potency [8] | Potency [9] | Potency [10] | max response [11] | Potency [12]
CC(=O)N/N=C/c1ccc([N+](=O)[O-])o1 | inactive | inactive | inactive | inactive | inactive | inactive | 15.5 µM (active) | inactive | 9.44 µM (active) | 8.41 µM (active) | – | –
CN1CCN(CCCN2c3ccccc3Sc3ccc(S(=O)(=O)N(C)C)cc32)CC1 | inactive | inactive | inactive | inactive | – | – | 11 µM (active) | – | – | 21.1 µM (active) | -9.17% | –
NC(=O)C(=O)N/N=C/c1ccc([N+](=O)[O-])o1 | inactive | inactive | inactive | inactive | inactive | inactive | 6.17 µM (active) | inactive | – | – | – | –
CC(=O)Oc1ccc(C(=C2CCCCC2)c2ccc(OC(C)=O)cc2)cc1 | inactive | inactive | inactive | inactive | – | – | 15.5 µM (active) | 9.77 µM (active) | inactive | inactive | – | inactive
c1ccc(-c2ccc(C(c3ccccc3)n3ccnc3)cc2)cc1 (configuration not stated) | inactive | inactive | inactive | inactive | – | – | 0.246 µM (active) | 0.0245 µM (active) | 21.1 µM (active) | 13.3 µM (active) | – | inactive
CCCCN1CCCC1C(=O)Nc1c(C)cc(C)cc1C (configuration not stated) | inactive | inactive | inactive | inactive | inactive | inactive | 3.89 µM (active) | inactive | – | – | – | –
CCCCCCCCCCOCC(O)CN (configuration not stated) | inactive | inactive | inactive | inactive | inactive | – | 4.83 µM (active) | 10.8 µM (active) | – | – | – | –
Cc1c(F)c(N2CCNC(C)C2)cc2c1c(=O)c(C(=O)O)cn2C1CC1 (configuration not stated) | inactive | inactive | inactive | inactive | inactive | inactive | inactive | inactive | inactive | inactive | – | –
CCCCC1=NC2(CCCC2)C(=O)N1Cc1ccc(-c2ccccc2-c2nn[nH]n2)cc1 | inactive | inactive | inactive | inactive | inactive | inactive | inactive | 17.4 µM (active) | inactive | inactive | – | –
CCCCc1nc(Cl)c(CO)n1Cc1ccc(-c2ccccc2-c2nn[nH]n2)cc1 | inactive | inactive | inactive | inactive | inactive | inactive | inactive | 2.68 µM (active) | inactive | inactive | – | –
C[C@]12CCC(=O)C=C1CC[C@H]1[C@@H]3CC[C@](O)(C(=O)CO)[C@@]3(C)C[C@H](O)[C@@]12F | inactive | inactive | inactive | inactive | inactive | inactive | inactive | inactive | – | 0.0106 µM (active) | – | –
